Screening results: PubChem, National Center for Advancing Translational Sciences (NCATS)
Shown are actives, neighbours in structure and some others; about 5.9% of the full set was active somewhere.
VP16 counter: inhibits Gal4-VP16 luciferase reporter, ROR gamma counter-screen; 3.5% of 310,000 active; Potency, µM (titrated, usually from 53.6 µM), for the others: top-dose activity, negative = inhibition, usual class: inhibitors; Drosophila S2 Gal4-VP16 UAS-luciferase, luminescence, 20 h;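 also: Gal4-VP16 expression switched on by copper sulfate through the metallothionein promoter; potency is read from the fitted curve at half-maximal effect; nearly all actives have a fitted effect of over 50% in size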
FBPA coupling cs: coupling enzyme interference in Giardia aldolase counter-screen; activity change, negative = inhibition, % at 58.2 µM, hits read low; coupling enzyme system counterscreen, AmpLite Red fluorescence; 0.67% of 290,000 active; AID 2472; in the data active = activity change below about -30%
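Final compound at 57.5 uM, incubated 10 min at RT with coupling enzyme reagent (glyceraldehyde-3-phosphate), then 20 min with substrate and AmpLite Red detection. Fluorescence read at 525/598 nm; tests interference with the coupling assay, not aldolase inhibition.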
TrxR1 substrate: is turned over as a substrate by rat TrxR1 | O89049 | purified TrxR1 substrate turnover, NADPH consumption readout | Potency, µM (highest dose often 114 µM), inactives show at the highest dose activity change, negative = substrate turnover | 0.01% of 390,000 active; also: potency is read from the fitted curve at half-maximal effect; nearly all actives have a fitted effect of over 50% in size
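Rat TrxR1, dispensed at 90 nM, was prereduced with 400 uM NADPH (final) for 5 min at ~22 deg C, then incubated with compound 15 min before 400 uM selenite. A first-read NADPH fluorescence drop versus no-compound background flagged substrates.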
GALK inhibitor: blocks human galactokinase activity. P51570. Purified GALK, Kinase-Glo residual ATP luminescence. Potency, µM (highest dose often 57.5 µM), without a hit: at the top dose activity change, negative = inhibition, hits mostly inhibitors. 0.007% of 270,000 active; also: potency is read from the fitted curve at half-maximal effect
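Human GALK (5 nM) with 35 uM ATP and 100 uM galactose in 20 mM HEPES pH 8.0, 5 mM MgCl2, 60 mM NaCl, 1 mM DTT, 0.01% BSA. After 1 h at room temperature, leftover ATP was read by Kinase-Glo Plus luminescence.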
RORgamma inh: blocks mouse ROR gamma transcriptional activity | P51450 | Drosophila S2 Gal4-RORgamma UAS-luciferase reporter, 20 h | Potency, µM (highest dose often 53.6 µM), for inactives: at the top dose activity change, negative = inhibition, usual class: inhibitors | 5.4% of 310,000 active; also: potency is read from the fitted curve at half-maximal effect; nearly all actives have a fitted effect of over 60% in size
Target sequence (P51450 whole entry, looked up, the tested form may be a part): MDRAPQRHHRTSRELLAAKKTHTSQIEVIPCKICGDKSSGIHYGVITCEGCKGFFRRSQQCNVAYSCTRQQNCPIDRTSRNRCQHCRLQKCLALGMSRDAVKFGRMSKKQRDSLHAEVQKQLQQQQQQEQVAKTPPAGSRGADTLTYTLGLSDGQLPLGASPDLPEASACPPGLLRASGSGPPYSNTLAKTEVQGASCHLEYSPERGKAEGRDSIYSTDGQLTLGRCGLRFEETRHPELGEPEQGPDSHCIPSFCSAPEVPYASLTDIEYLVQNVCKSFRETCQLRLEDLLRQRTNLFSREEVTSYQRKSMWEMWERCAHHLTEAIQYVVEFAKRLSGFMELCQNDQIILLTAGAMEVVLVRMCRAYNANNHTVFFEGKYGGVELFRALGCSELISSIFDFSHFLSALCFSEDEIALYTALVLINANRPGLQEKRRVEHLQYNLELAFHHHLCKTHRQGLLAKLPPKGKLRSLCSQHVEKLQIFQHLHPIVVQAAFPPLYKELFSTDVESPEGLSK
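Drosophila S2 cells stably expressing Gal4-DBD/mouse RORγ fusion under metallothionein promoter plus UAS-luciferase; compound 1 h, then 700 uM CuSO4 induction for 20 h at ambient temperature; inhibition read as reduced luminescence.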
TrxR1 inh: rat TrxR1 inhibition | O89049 | recombinant rTrxR1, NADPH fluorescence consumption, selenite substrate | Potency, µM (highest dose often 114 µM), inactives show top-dose activity change, negative = inhibition, most hits filed as inhibitors | 1% of 390,000 active; also: potency is read from the fitted curve at half-maximal effect; nearly all actives have a fitted effect of over 65% in size
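Rat TrxR1 (90 nM in the dispensed reagent) was pre-reduced with 400 uM NADPH for 5 min at room temperature, then incubated with compound for 15 min. After 400 uM selenite was added, NADPH fluorescence (Ex 340/Em 450 nm) was followed for 8 min.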
The depositor's hits bear a star; ? = inconclusive; · = not tested or not shown; [ ] = another dose, or the depositor's remark. Unless noted, calls follow the shape of the dose curve; as a rule, active = well fitted curve in the direction sought with a large enough effect; inconclusive = small, poorly fitted or top-dose-only effect, or another doubt; inactive = no such curve, though single readings can be large; an effect the other way counts as inactive or inconclusive. % is scaled to controls: 0 for no effect and ±100 for the full control effect.

SMILES | VP16 counter | FBPA coupling cs | TrxR1 substrate | GALK inhibitor | RORgamma inh | TrxR1 inh
Cc1ccc2[nH]c3c(=O)n(CC(=O)N4CCN(c5cccc(C(F)(F)F)c5)CC4)ncc3c2c1 | · | · | 10% | · | · | 46%
COc1ccccc1NC(=O)c1cc2ccc(O)cc2o/c1=N\O | 2.2µM* | -4 | 17%[57.1 µM] | -8% | 0.89µM* | 17%[57.1 µM]
CCOC(=O)c1cncc(C#CCO)c1 | -15% | 2 | -5% | · | 1% | 13%[57.1 µM]
COc1ccccc1-c1cc(C(F)(F)F)nc(S(=O)(=O)CCCC(=O)Nc2cc(C)on2)n1 | 7.9µM* | -2 | 122% | 0% | 11µM* | ?
COc1ccc(C(CC(=O)N2CCCC2)c2c(O)cc(OC)cc2OC)cc1 (stereo not given) | 1% | 0 | 2% | 1% | -7% | 10%
O=S(=O)(Nc1ncccn1)c1ccc(NC(=S)NCc2ccco2)cc1 | 2% | 0 | 11% | 6% | -13% | 27%[57.1 µM]
OC[C@@H](O)[C@@H](O[C@@H]1O[C@H](CO)[C@H](O)[C@H](O)[C@H]1O)[C@H](O)[C@@H](O)CO | · | · | 6% | · | · | 4%
CC(=O)N/N=C\c1cccc(OC/C=C/c2ccccc2)c1 | ? | · | -2% | -1% | 0% | 7%
Cc1ccc2c(c1)CN1CN2Cc2cc(C)ccc21 | 0% | 0 | -7% | 0% | -10% | -8%
Cc1nc(NCc2ccc3c(c2)OCO3)c2nnn(Cc3ccccc3)c2n1 | -19% | 1 | 6%[57.1 µM] | 0% | ? | 4%
O=c1c(O)cccc2cc(O)c(O)c(O)c12 | -8% | -36* | -8% | · | -14% | -23%
O=C(NCc1cccnc1)/C(=C\c1ccc(-c2ccc(Br)cc2)o1)S(=O)(=O)c1ccccc1 | ? | 2 | 4% | -1% | ? | 32µM*
COc1ccc(OC)c(N2C(=O)CCCC2=O)c1 | 2% | 1 | -4% | 0% | 11µM* | -4%
O=C(Oc1cccc(-c2cnc3ccccc3n2)c1)c1ccco1 | -24% | 0 | -8% | · | 5% | 9%[57.1 µM]
O=C(NNC(=S)NC(=O)c1cccnc1)c1ccc(Cl)cc1 | ? | 0 | -13% | · | 10µM* | ?
O=C(O)c1ccccc1/C=N/NC(=O)C1CCCC1 | -3% | 1 | -10% | 4% | -38% | -16%
Cc1ccc(S(=O)(=O)N(C)CC(=O)N2CCC(C(N)=O)CC2)cc1 | 21% | 4 | -2% | 1% | -29% | 8%
O=S(=O)(c1ccc(Cl)nc1)N1CCc2ccccc21 | 12% | -5 | -9% | 0% | 29% | -21%
COc1cc(/C=C/C(=O)OCC(=O)N2CCN(S(=O)(=O)c3ccc(C)cc3C)CC2)ccc1OC(F)F | · | · | -2% | · | · | 12%
Cc1cc(-c2n[nH]c(=S)n2/N=C/C(Cl)=C/c2ccccc2)n[nH]1 | ? | 1 | -12% | · | 8.9µM* | -35%
COCc1cc(=O)n2[nH]cc(-c3ccsc3)c2n1 | ? | 0 | 23%[57.1 µM] | · | 16µM* | 4%[57.1 µM]
COCCCNC(=S)N(Cc1ccccc1)Cc1ccccc1 | ? | 1 | -9% | 1% | 16µM* | -7%
CC(C)c1ccc(-c2nc3ccccc3s2)cc1 | 2µM* | -6 | -2% | 16% | ? | 12%
CCNc1nc(SC(C)C(=O)OC)nc(N(C)C)n1 (stereo not given) | 3% | 2 | 5%[57.1 µM] | 10% | 34% | -6%[57.1 µM]
O=C(O)c1ccc(N/N=C/c2ccc(OC(=O)c3ccccc3Cl)cc2)cc1 | 0.32µM* | 2 | 7%[57.1 µM] | -1% | 0.4µM* | 3%[57.1 µM]
SMILES | VP16 counter | FBPA coupling cs | TrxR1 substrate | GALK inhibitor | RORgamma inh | TrxR1 inh
CN(C)c1cccc2c1c(NC(=O)Nc1ccc(Cl)cc1Cl)nn2C | 17% | -23 | 2% | · | 12% | 26%
COc1ccc(OC)c(C2C(C(N)=O)=C(C)Nc3nc(-c4cccc(Cl)c4)nn32)c1 (stereo not given) | 18µM* | -7 | -5%[57.1 µM] | 1% | ? | 2%[57.1 µM]
Cc1ccc(Nc2nc(N/N=C/c3c[nH]c4ccccc34)nc(N3CCOCC3)n2)cc1 | ? | -2 | -4% | -2% | 11µM* | -2%
Cc1cc(/C=c2\sc3nc4ccccc4n3c2=O)c(C)n1-c1ccc(C(=O)O)cc1 | 8% | -3 | 5%[57.1 µM] | -4% | 3% | 11%[57.1 µM]
Cc1ccc(C(=O)Nc2nnc(-c3ccco3)o2)cc1C | 0.89µM* | 2 | -9% | 1% | 0.63µM* | 24%[57.1 µM]
Cc1ccnc(NC(=O)c2ccccc2NC(=O)c2ccc(Cl)cc2Cl)c1 | 13µM* | 1 | 10% | 0% | ? | 39%
S=c1[nH]cnc2scc(-c3ccc(Br)cc3)c12 | 0.63µM* | 0 | 6% | 1% | 0.5µM* | -12%
O=C(NCc1ccco1)C1CCCN(S(=O)(=O)Cc2ccccc2)C1 (stereo not given) | 5% | 7 | 7% | -4% | 0% | 9%
Cc1nc(N)[nH]c(=O)c1CCCNc1ccc(CCCCC2(CCl)OCCO2)cc1 | · | · | -8%[2.29 µM] | · | · | -10%[2.29 µM]
CCN(CCN(C)C)C(=O)c1ccc2c(c1NCCO)C(=O)c1ccccc1C2=O | 10% | -37* | -15%[57.1 µM] | 1% | 14% | 19%[57.1 µM]
Cn1cc(C(=O)c2ccc(Cl)cc2Cl)cc1C(=O)N/N=C(\N)COc1cccc(C(F)(F)F)c1 | 2µM* | 3 | 10%[57.1 µM] | -4% | 2.2µM* | 7%[57.1 µM]
O=C(c1ccc([N+](=O)[O-])cc1)N1CCN(C2=NS(=O)(=O)c3ccccc32)CC1 | -3% | 0 | -7% | -3% | -22% | -7%
N#CC1=C(S)N(c2ccccc2)C2(CCCCC2)NC1=O | ? | 16 | -2% | · | 13µM* | -21%
CCCCN(C)CCCNC(=O)c1cc(=O)[nH]c2ccc(S(=O)(=O)N3CCCCC3C)cc12 (stereo not given) | -4% | 0 | -3% | 1% | -10% | 0%
CCc1ccc(OCC(=O)NC(=S)Nc2ccc(Br)c(C)n2)cc1 | 5% | 4 | 2% | 3% | -26% | 21%
CC(C)[C@H](NC(=O)c1c(F)cccc1F)C(=O)Nc1cccc(Br)c1 | 4% | 0 | 7% | -3% | -22% | 28%
CC1(c2ccccc2)NC(=O)N(CC(=O)Nc2cccc(/C=C/c3ccccn3)c2)C1=O (stereo not given) | · | · | 3%[57.1 µM] | · | · | 11%[57.1 µM]
Cc1nn2c(NCc3ccccn3)cc(C(C)(C)C)nc2c1-c1ccccc1 | 2.2µM* | 4 | 34% | 3% | 0.25µM* | 26%
CC1CC(C)CN(S(=O)(=O)c2ccc3c(c2)CC(C)N3C(=O)C2CCC2)C1 (stereo not given) | -5% | -3 | 1% | -4% | 8% | 35%
Cc1cc(N2CCCC2)ccc1/C=C1\NC(=S)N(C)C1=O | 2.5µM* | -18 | -15% | -1% | -42% | ?
Cc1ccc(NC(=O)C2=C(O)CCn3c2nc2ccccc23)cc1 | 5.6µM* | -12 | 8% | 0% | 4.5µM* | 7%
